Screening results from PubChem BioAssay.
An excerpt weighted towards active compounds, which were near 1.1% of everything screened.
F-actin modifier: cytoskeleton assembly modification; HUVEC TNFa F-actin phalloidin imaging, high content; inhibition, % at 2 µM; hit rate 0.18% among 91,000; AID 836;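 active = inhibition above the batch mean plus 3 SD and confirmed as a hit by visual image inspection, cut at about 30% in these data, passing the limit was not always enough; inconclusive = above the inhibition threshold but rejected on visual inspection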
E-sel TNF inh: TNF alpha driven E-selectin expression inhibition; HUVEC TNFa-induced E-selectin immunofluorescence, high content; inhibition, % at 2 µM; hit rate 0.71% among 120,000; AID 1246;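 active = inhibition above the batch mean plus 3 SD, and confirmed as a hit on visual image review, cut at about 43% in these data; inconclusive = passes the inhibition cutoff but fails visual image review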;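 also: 0% = TNF-stimulated DMSO wells and 100% = unstimulated control wells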
VCAM1 TNFa inh: reduces TNF alpha induced VCAM1 expression in HUVEC | hit rate 0.48% among 95,000 | inhibition, % at 2 µM | HUVEC TNFa-induced VCAM-1 immunofluorescence, high-content imaging;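 active = inhibition above the batch mean plus 3 SD, with images confirmed as a hit by eye, cut at about 37% in these data; inconclusive = inhibition above that limit but hit not confirmed in images; inactive = inhibition not above that limit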;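 also: 0% = TNF-stimulated DMSO wells and 100% = unstimulated control wells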
HUVEC tox TNFa: HUVEC cytotoxicity counter-screen, TNF alpha stimulated | cell count reduction, % at 2 µM | HUVEC TNFalpha-stimulated, Hoechst cell count, imaging | AID 848 | hit rate 0.17% among 93,000;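 active = cell count reduction exceeding the screen mean by over 5 SD, scaled to untreated wells per plate, cut at about 78% in these data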;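 also: cells counted after 24 h of TNF alpha exposure following the 1 h pretreatment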
An asterisk follows results filed as active.

What do the screens show for `Cc1c(C(=O)NC(C)c2ccncc2)oc2ccccc12` (centres undefined)?
F-actin modifier: 8; E-sel TNF inh: 100*; VCAM1 TNFa inh: 0; HUVEC tox TNFa: -10

How did Cc1c(Cl)cccc1N1C(=O)CC(N(O)c2ccccc2)C1=O (centres undefined) do in these assays?
F-actin modifier: -1; E-sel TNF inh: 100*; VCAM1 TNFa inh: -19; HUVEC tox TNFa: -14

How did COc1cccc(NC(=O)c2cc(CN3C(=O)c4ccccc4C3=O)ccc2OC)c1 do in these assays?
E-sel TNF inh: -6

Results for COc1ccc(Cl)cc1NC(=O)C(C)N(C)Cc1cccc(Cl)c1Cl (centres undefined) ?
E-sel TNF inh: 10

How did O=C(CSc1nc2ccccc2[nH]1)N1CCN(S(=O)(=O)c2ccc(Cl)cc2)CC1 do in these assays?
F-actin modifier: -26; E-sel TNF inh: 68*; VCAM1 TNFa inh: -8; HUVEC tox TNFa: 15

Results for O=C(NCc1ccco1)c1cc(-c2ccc(Cl)cc2)on1 ?
F-actin modifier: -44; VCAM1 TNFa inh: 79*; HUVEC tox TNFa: 66

Results for Cc1c(Br)c([N+](=O)[O-])nn1CCCC(=O)Nc1sc2c(c1C#N)CCC2 ?
E-sel TNF inh: 24

Results for CCC(=O)OC1c2ccccc2C(=O)N1Cc1ccccc1 (centres undefined) ?
F-actin modifier: -16; VCAM1 TNFa inh: 4; HUVEC tox TNFa: -2

Results for O=C(Nc1cccc(F)c1)c1ccc(Cn2cc([N+](=O)[O-])cn2)o1 ?
E-sel TNF inh: -3

What do the screens show for `C#CCN1C(=O)C(O)(CC(=O)c2cccc(OC)c2)c2ccccc21` (centres undefined)?
F-actin modifier: -18; E-sel TNF inh: 85*; VCAM1 TNFa inh: 11; HUVEC tox TNFa: -13

What do the screens show for `c1nc(NCCN2CCOCC2)c2sc3nc(N4CCOCC4)c4c(c3c2n1)CCC4`?
E-sel TNF inh: 66*

Results for O=C(CSc1nnnn1-c1ccc(F)cc1)NCc1cccs1 ?
E-sel TNF inh: -43

How did CCCc1c(O)c2ccccc2[nH]c1=O do in these assays?
F-actin modifier: 1; E-sel TNF inh: 52*; VCAM1 TNFa inh: -2; HUVEC tox TNFa: -10

What do the screens show for `Cc1ccc(S(=O)(=O)N(CC(=O)NCc2ccco2)Cc2ccc(F)cc2)cc1`?
F-actin modifier: 100*; E-sel TNF inh: -26

What do the screens show for `CCCc1[nH]nc2c1C(c1cccnc1)C(C#N)=C(N)O2` (centres undefined)?
F-actin modifier: -64; VCAM1 TNFa inh: 87*; HUVEC tox TNFa: 82*

Results for CC1=NNC(=O)/C1=C\c1cn(-c2ccccc2)nc1-c1ccc(Cl)cc1 ?
F-actin modifier: 16; E-sel TNF inh: 17; VCAM1 TNFa inh: 99*; HUVEC tox TNFa: 84*

How did Cc1nc([N+](=O)[O-])c(Br)n1CC(=O)c1ccccc1 do in these assays?
E-sel TNF inh: 12; VCAM1 TNFa inh: 6; HUVEC tox TNFa: -7

What do the screens show for `O=C(Nc1cccc([N+](=O)[O-])c1)c1ccn[nH]1`?
E-sel TNF inh: -1

Results for CCOC(=O)c1ccc(NC(=O)CN2CCN(c3ccccc3)CC2)cc1 ?
E-sel TNF inh: 4

How did CC(OC(=O)CCN1C(=O)c2cccc([N+](=O)[O-])c2C1=O)C(=O)Nc1cc(Cl)cc(Cl)c1 (centres undefined) do in these assays?
E-sel TNF inh: 95*

How did Cn1c(SC2=CS(=O)(=O)c3ccccc32)nc2ccccc21 do in these assays?
F-actin modifier: 13; E-sel TNF inh: 62*; VCAM1 TNFa inh: 8; HUVEC tox TNFa: 12

What do the screens show for `O=C(Nc1scc(-c2ccc(F)cc2)c1C(=O)O)c1ccco1`?
F-actin modifier: -43; E-sel TNF inh: 20; VCAM1 TNFa inh: -44; HUVEC tox TNFa: 34

Results for C=CCn1c(SCC(=O)NCc2ccccc2)nnc1-c1ccccc1O ?
F-actin modifier: 22; E-sel TNF inh: 40*; VCAM1 TNFa inh: -5; HUVEC tox TNFa: 1

How did O=C(Cc1cccs1)NCc1ccncc1 do in these assays?
F-actin modifier: -12; E-sel TNF inh: 64*; VCAM1 TNFa inh: -1; HUVEC tox TNFa: -2

Results for Cc1ccn2c(c1)nc(=S)n2C(=O)c1ccco1 ?
E-sel TNF inh: -7

Results for C1=C(c2ccc(-c3ccccc3)cc2)Nc2ncnn2C1c1ccco1 (centres undefined) ?
F-actin modifier: 2; E-sel TNF inh: 65*; VCAM1 TNFa inh: -2; HUVEC tox TNFa: 1

How did C=CCN1C(=O)CS/C1=N\N=C\c1cccc([N+](=O)[O-])c1 do in these assays?
E-sel TNF inh: 4
